From PubChem BioAssay
This is a sample that favours compounds with a hit; in the whole collection about 0.54% have one here.
Menin-MLL TR inh: inhibitors of human menin-MLL interaction, mutant MLL peptide; Menin + Texas Red MLL mutant peptide, fluorescence polarization; Potency, µM (series often up to 61.6 µM), without a hit: top-dose FP activity change, negative = inhibition, hits mostly inhibitors; 270,000 compounds, 0.23% hits; AID 1768; active = well fitted inhibition curve with a large enough effect in the polarisation, with a control signal flat, not every such curve was filed as active; inconclusive = small, poorly fitted or top-dose-only effect, or effect the other way, or a change in a side signal; inactive = no such curve, though single readings can be large or run the other way; the % refers to the polarisation; also: potency is read from the fitted curve at half-maximal effect; % of control where 0% means no effect
mIDH1 inhibitor: blocks human mutant IDH1 R132H enzyme; O75874; IDH1-R132H enzyme, NADPH consumption, diaphorase/resazurin fluorescence; Potency, µM (series often up to 76.6 µM), for the others: at the top dose activity change, negative = inhibition, usual class: inhibitors; 390,000 compounds, 0.093% hits; active = well fitted inhibition curve with a large enough effect; inconclusive = small, poorly fitted or top-dose-only effect; inactive = no such curve, though single readings can be large or run the other way; also: potency is read from the fitted curve at half-maximal effect; % is scaled to controls: 0 for no effect and ±100 for the full control effect; nearly all actives have a fitted effect of over 65% in size
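IDH1-R132H (0.5 ug/mL dispensed) in pH 7.5 Tris buffer was preincubated 30 min with compound, then given a substrate mix of 0.016 mM NADPH and 2 mM alpha-KG for 80 min at room temperature; remaining NADPH was read by diaphorase/resazurin fluorescence.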
Akt phos inh: inhibitors of Akt phosphorylation; activity change, % for hits at 50 µM; Neuro2A IGF-stimulated pAkt S473 HTRF, 20 min; hits give low values; AID 651550; 360,000 compounds, 0.32% hits; in the data active = activity change below about -80%; inconclusive = mostly about -51% to -80%; also: % is scaled to controls: 0 for no effect and ±100 for the full control effect
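Single-point screen (50 µM final compound) in Neuro2A cells stimulated 20 min with 6 nM IGF at 37 deg C. After lysis, Ser473-phosphorylated Akt read by HTRF (ex 330 nm, em 615/665 nm) as the 665/615 ratio.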
LDHA inh: blocks human lactate dehydrogenase A. purified LDHA, NADH/diaphorase-resazurin fluorescence; hits give low values. activity change, % (values are at about 110 or 230 µM). 480,000 compounds, 0.15% hits. AID 1347041; in the data active = activity change below about -30%; inconclusive = mostly about -25% to -30%;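 also: plate controls were DMSO wells for no effect and wells without enzyme for full effect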
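Enzyme activity of human lactate dehydrogenase 5 (2 nM; 0.06 mM NADH, 0.2 mM pyruvate, 5 min, RT) is measured via a resazurin/diaphorase fluorescence readout of residual NADH.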
CXXC DNA block: MLL CXXC-DNA interaction inhibition. Q03164. MLL-CXXC / FITC-HOXA9 DNA fluorescence polarization. Potency, µM (series often up to 115 µM), inactives show at the highest dose activity change, negative = inhibition, hits mostly inhibitors. 290,000 compounds, 0.037% hits. AID 2662; active = well fitted inhibition curve with a large enough effect in the polarisation, with a control signal flat, not every such curve was filed as active; inconclusive = small, poorly fitted or top-dose-only effect, or effect the other way, or a change in a side signal; inactive = no such curve, though single readings can be large or run the other way; the % refers to the polarisation; also: potency is read from the fitted curve at half-maximal effect
Target sequence (Q03164 whole entry, looked up): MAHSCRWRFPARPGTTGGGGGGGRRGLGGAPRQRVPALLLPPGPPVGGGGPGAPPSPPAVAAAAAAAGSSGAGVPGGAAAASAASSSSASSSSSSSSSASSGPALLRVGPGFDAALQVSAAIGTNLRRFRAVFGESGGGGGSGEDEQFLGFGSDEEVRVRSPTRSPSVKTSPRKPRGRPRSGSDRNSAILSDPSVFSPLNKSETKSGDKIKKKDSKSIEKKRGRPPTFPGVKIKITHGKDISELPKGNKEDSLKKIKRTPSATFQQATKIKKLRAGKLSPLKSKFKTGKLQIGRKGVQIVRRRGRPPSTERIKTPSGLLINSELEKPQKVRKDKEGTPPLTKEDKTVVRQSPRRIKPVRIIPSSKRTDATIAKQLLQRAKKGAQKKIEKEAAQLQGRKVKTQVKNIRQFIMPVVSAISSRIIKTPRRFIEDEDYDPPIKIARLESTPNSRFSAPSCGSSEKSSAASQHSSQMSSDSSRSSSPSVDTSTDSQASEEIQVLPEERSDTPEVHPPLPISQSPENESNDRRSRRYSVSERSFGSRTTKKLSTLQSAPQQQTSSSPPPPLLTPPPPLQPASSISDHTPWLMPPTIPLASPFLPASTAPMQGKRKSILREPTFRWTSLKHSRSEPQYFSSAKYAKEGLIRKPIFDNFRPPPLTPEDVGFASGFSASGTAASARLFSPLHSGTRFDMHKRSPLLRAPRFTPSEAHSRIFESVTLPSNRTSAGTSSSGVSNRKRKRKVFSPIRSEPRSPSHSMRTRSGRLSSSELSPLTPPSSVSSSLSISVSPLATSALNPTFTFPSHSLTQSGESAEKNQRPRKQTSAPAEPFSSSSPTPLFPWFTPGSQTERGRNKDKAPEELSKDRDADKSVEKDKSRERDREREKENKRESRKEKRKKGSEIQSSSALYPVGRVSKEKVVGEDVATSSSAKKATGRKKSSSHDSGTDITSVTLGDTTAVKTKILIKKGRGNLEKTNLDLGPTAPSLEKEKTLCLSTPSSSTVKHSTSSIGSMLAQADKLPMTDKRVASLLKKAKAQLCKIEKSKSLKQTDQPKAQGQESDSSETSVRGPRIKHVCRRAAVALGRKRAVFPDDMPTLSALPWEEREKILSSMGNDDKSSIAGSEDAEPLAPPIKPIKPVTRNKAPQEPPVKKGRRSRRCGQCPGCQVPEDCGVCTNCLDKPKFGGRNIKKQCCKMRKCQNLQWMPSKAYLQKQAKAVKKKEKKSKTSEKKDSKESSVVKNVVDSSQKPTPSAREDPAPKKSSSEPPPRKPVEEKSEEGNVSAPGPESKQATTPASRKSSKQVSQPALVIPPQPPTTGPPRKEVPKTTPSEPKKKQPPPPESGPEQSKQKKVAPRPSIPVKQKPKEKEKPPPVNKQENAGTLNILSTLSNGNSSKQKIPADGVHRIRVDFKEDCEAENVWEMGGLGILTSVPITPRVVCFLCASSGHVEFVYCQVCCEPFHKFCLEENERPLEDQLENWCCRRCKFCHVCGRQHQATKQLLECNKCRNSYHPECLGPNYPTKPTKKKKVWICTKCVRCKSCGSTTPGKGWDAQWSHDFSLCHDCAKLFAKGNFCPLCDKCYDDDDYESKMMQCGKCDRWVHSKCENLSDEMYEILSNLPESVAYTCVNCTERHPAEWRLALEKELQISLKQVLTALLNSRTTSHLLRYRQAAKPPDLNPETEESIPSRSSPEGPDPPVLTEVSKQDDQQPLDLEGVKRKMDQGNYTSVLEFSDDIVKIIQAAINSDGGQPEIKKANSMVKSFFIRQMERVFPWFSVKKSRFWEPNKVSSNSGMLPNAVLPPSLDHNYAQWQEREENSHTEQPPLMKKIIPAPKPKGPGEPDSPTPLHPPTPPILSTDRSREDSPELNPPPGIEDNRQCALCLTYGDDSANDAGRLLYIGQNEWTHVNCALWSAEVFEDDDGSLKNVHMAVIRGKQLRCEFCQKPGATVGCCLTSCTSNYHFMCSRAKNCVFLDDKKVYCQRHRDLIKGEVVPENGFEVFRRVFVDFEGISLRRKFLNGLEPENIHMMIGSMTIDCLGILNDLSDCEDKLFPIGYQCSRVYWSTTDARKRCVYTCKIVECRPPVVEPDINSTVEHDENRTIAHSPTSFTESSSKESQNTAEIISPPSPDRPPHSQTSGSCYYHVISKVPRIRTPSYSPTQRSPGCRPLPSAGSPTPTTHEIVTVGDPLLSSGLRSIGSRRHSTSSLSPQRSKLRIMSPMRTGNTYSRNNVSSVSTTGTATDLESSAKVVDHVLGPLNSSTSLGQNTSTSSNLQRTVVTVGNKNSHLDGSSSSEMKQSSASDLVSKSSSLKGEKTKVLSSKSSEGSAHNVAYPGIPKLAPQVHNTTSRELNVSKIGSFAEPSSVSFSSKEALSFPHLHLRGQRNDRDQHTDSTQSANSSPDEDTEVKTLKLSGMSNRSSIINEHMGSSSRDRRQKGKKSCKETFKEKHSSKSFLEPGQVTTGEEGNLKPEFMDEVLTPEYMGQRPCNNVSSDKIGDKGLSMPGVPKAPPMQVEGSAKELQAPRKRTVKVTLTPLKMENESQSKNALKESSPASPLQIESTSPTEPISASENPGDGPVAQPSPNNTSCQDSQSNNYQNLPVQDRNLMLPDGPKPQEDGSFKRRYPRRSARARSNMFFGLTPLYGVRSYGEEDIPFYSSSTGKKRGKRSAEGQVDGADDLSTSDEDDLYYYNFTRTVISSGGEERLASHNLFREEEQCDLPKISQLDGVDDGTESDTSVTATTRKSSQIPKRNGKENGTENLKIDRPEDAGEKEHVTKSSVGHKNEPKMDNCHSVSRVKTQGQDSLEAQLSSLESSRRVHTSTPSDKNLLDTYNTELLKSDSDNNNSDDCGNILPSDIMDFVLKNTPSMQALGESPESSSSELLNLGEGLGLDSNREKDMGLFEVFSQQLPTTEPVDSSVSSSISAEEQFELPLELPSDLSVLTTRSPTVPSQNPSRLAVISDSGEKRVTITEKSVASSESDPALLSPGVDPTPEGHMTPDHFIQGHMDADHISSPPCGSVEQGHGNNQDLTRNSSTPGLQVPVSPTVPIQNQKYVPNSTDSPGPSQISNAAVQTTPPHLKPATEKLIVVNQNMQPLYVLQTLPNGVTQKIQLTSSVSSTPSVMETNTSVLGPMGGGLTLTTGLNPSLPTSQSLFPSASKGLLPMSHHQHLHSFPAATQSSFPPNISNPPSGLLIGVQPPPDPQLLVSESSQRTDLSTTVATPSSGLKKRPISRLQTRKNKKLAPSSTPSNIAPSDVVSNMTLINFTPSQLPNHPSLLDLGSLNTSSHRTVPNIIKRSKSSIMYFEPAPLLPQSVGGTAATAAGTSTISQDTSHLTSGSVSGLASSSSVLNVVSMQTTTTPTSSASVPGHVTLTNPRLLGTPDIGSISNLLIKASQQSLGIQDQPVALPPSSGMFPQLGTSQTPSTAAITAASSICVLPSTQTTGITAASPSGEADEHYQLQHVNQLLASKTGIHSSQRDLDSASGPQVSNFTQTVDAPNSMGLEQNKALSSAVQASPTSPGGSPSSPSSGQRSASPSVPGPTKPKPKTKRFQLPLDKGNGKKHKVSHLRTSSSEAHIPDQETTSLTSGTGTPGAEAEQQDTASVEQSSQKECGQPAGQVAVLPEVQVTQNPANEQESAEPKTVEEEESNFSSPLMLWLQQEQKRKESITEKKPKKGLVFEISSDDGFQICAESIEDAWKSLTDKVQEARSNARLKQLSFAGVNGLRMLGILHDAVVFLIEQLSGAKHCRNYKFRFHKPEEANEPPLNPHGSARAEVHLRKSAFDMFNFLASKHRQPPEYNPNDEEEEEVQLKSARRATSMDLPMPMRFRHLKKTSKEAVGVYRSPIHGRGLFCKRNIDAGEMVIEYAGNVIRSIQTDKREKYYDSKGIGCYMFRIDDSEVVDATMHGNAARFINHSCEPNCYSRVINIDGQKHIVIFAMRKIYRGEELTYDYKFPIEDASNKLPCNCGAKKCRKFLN
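Purified MLL-CXXC (added from a 7 uM solution) was preincubated 5 min at ambient with pinned compounds in 50 mM Tris-HCl pH 7.5, 50 mM NaCl, 1 mM DTT, 0.05% BSA. Fluorescein-labeled HOX-A9 DNA (50 nM solution) followed, 30 min, then polarization read.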
Menin-MLL FL inh: displaces fluorescein MLL peptide from human menin | FP activity change, % at 61.4 µM | Fluorescence polarization, fluorescein-MLL peptide displacement from menin | 290,000 tested, under 10 active; active = well fitted curve in the direction sought with a large enough effect in the polarisation, not every such curve was filed as active; inconclusive = small, poorly fitted or top-dose-only effect, or effect the other way, or a change in a side signal; inactive = no such curve, though single readings can be large or run the other way; the % refers to the polarisation; also: % of control where 0% means no effect
The depositor's hits bear a star; i = inactive; ? = inconclusive; . = no result given; ! = a repeat was not active.

SMILES	Menin-MLL TR inh	mIDH1 inhibitor	Akt phos inh	LDHA inh	CXXC DNA block	Menin-MLL FL inh
COc1ccc(N2C(=O)CCC2(C#N)c2ccccc2)cc1 (configuration not stated)	.	.	.	-18	.	.
Cc1ccc(NC(=O)COc2ccccc2)cc1Cl	2%	-11%	i	-1	2%	1
Cc1ccc(NC(=O)C23CC4CCC(CC(C4)C2)C3)cc1	.	.	.	-14	.	.
CCCCc1nc2ccccc2c(NC(=O)CN2CCCC2)c1CCC	2%	-1%	i	-35*	2%	1
CCOc1ccccc1NC(=O)N1C2CCCC1CC(NC(=O)C1CC1)C2 (configuration not stated)	0%	5%	-88%*	-6	-3%	-1
CCN1CCN(Cc2cccc(Oc3ccccc3)c2)CC1	-18%	9%	i	-32*	11%	3
CCc1ccc(CN2CCN(C(=O)c3ccco3)CC2)cc1	?	0%	i	?	?	11
COC(=O)c1ccc2c(c1)C(C)(C)C(/C=C/c1ccccc1O)=[N+]2C	?	35µM*	i	5	20%	8
CCOC(=O)C1=C(C)N=C2SC(C(=O)OC)=CC(=O)N2C1c1ccc(F)cc1 (configuration not stated)	11%	2%	-87%*	5	11%	17
CN(Cc1cnn(C)c1)C(=O)C1CC(=O)N(c2cccc(Cl)c2)C1 (configuration not stated)	.	.	.	0	.	.
CCN(CC)S(=O)(=O)c1cccc(-c2nnc(SCc3nnc(-c4ccccc4)o3)n2C)c1	-14%	9%	-99%*	-7	-18%	1
O=C(/C=C/Nc1ccc(OC(F)(F)F)cc1)C(F)(F)F	.	-3%	-127%*	-2	-5%	3
Cc1ccc(Nc2nc(C(N)=O)c(NC(=O)CC(C)C)s2)cc1	.	.	.	-2	.	.
CCN(Cc1cccs1)CC1CCCO1 (configuration not stated)	.	.	.	3	.	.
CC(C)Oc1ccc(C(=O)Nc2nonc2-c2ccc(OC(C)C)cc2)cc1	.	0%	.	-3	.	.
Nc1nc(N2CCOCC2)nc2c1C(C(=O)Nc1ccc(Cl)c(Cl)c1)CC(=O)N2 (configuration not stated)	.	.	.	19	.	.
CS(=O)(=O)NNC(=O)c1cc2cc3ccccc3nc2s1	-1%	0%	i	10	-3%	6
Cc1[nH]c2ccccc2c1C(=O)CN1CCCCC1CCO (configuration not stated)	1%	3%	-109%*	3	14%	2
CCC(C)NS(=O)(=O)c1ccc(OCC(=O)Nc2ccc(F)cc2F)cc1 (configuration not stated)	6%	5%	-111%*	-8	-15%	0
Cc1cc2c(c(=O)n1Cc1ccco1)C(Cc1ccccc1)C(C#N)=C(N)O2 (configuration not stated)	.	.	.	2	.	.
Cn1c(CC(=O)Nc2cccc(C(F)(F)F)c2)nnc1SCC(=O)c1ccc(C#N)cc1	.	.	.	-32*	.	.
CC(=O)N(c1ccc(N(C(C)=O)S(=O)(=O)c2ccccc2)cc1)S(=O)(=O)c1ccccc1	26%	5%	i	-66*	31%	-1
CCN=C1SC(CC(=O)NC2CCCCC2)C(=O)N1CC (configuration not stated)	4%	-1%	i	-5	-4%	-1
CCOCCCNC(=O)c1cccs1	-20%	7%	-116%*	-1	-1%	11
Brc1cccc(OCCN2CCCCC2)c1	0%	16%	i	-33*	6%	3
SMILES	Menin-MLL TR inh	mIDH1 inhibitor	Akt phos inh	LDHA inh	CXXC DNA block	Menin-MLL FL inh
COc1ccc(/C=N/NC(=O)c2cccc(Br)c2)cc1Cn1cc(Cl)cn1	19%	1%	-103%*	2	33%	3
O=C(OCC(=O)N(Cc1ccccc1)Cc1ccccc1)c1ccc2ccccc2n1	.	.	.	-37*	.	.
CCOc1ccc(-c2nc(C#N)c(NCc3ccc4c(c3)OCO4)o2)cc1	20%	2%	i	-31*!	-7%	12
Clc1cccc(OCCN2CCOCC2)c1	-1%	-5%	i	-34*	4%	-8
COc1cc(CCc2ccccc2)c(C(=O)O)c(O)c1C/C=C(/C)CCC=C(C)C	.	-15%	i	-38*	.	.
O=C1CC(=O)N(Cc2ccco2)C(=O)N1	3%	0%	i	?	10%	?
N#Cc1cccc(-c2nc3cnc(Nc4ccccc4)nc3n(C[C@H]3CCCO3)c2=O)c1	28µM*	.	.	.	.	?
CCCCCCC(=O)Nc1nnc(CC)s1	7%	6%	-123%*	0	-8%	2
O=S(=O)(NC1CCSc2c(F)cccc21)c1ccccc1 (configuration not stated)	.	.	.	-3	.	.
CCC(CC)C(=O)Nc1cccc(-c2nc3cc(C)ccc3o2)c1	.	.	.	4	.	.
COc1cccc(/C=C2\Oc3cc(OC(=O)c4ccc(C(C)(C)C)cc4)ccc3C2=O)c1OC	.	.	.	-1	.	.
Cc1cc(-c2nnc(SCC(=O)Nc3nc(-c4ccc(Cl)cc4)cs3)o2)no1	.	-6%	i	-7	-3%	4
Cc1ccc(OCCCC(=O)Nc2nncs2)cc1	-4%	0%	i	-8	-6%	5
O=C(O)CCCC(=O)Nc1nc(-c2ccc(F)cc2)cs1	-3%	7%	-115%*	-10	25%	-2
COc1ccc(C2Nc3ccccc3C(=O)N2Cc2ccco2)cc1COc1ccc([N+](=O)[O-])cc1 (configuration not stated)	-1%	-3%	i	-1	10%	-1
COc1ccc(-c2cc(C(=O)NC3=NCCS3)c3ccccc3n2)cc1OC	?	2%	i	-1	0%	-3
Cc1nnc(SCC(=O)Nc2ccc(S(N)(=O)=O)cc2)n(N)c1=O	.	0%	i	-39*	.	.
CCOc1ccc(/C=C/C2=Cc3c(sc(NC(=O)CSc4n[nH]c(N)n4)c3C#N)C(C)(C)C2)cc1	7.9µM*	-1%	i	4	-23%	?
O=C(CN1CCN(S(=O)(=O)c2ccccc2F)CC1)N1CCc2ccccc2C1	.	0%	i	-47*	.	.
COc1ccc(N/C=C/C(=O)C(C)(C)C)cc1	13%	9%	i	8	-2%	1
CC(C)NCc1ccc(C(=O)O)cc1	.	.	.	-17	.	.
COc1cccc(CNC(=O)CSCc2cnn(-c3ccccc3)c2-n2cccc2)c1OC	-5%	3%	-119%*	2	21%	-17
Cc1ccc(-n2c(SCC(=O)Nc3cc(C)on3)nc3ccccc3c2=O)cc1	-17%	1%	-85%*	3	-2%	1
CCCCNC(=O)CN1CCN(Cc2ccc3cc(OC)ccc3c2)CC1	?	8%	i	-33*	-7%	-12
